# The source made the active and inactive calls.
# Assays:
# [1] = biological target: Albumin (Bos taurus) (UniProt P02769); assay: compounds binding labelled BSA control protein – biochemical, small-molecule microarray, Alexa647 label, 635/667 nm fluorescence, artefact control for SMM control protein annotation, profiling panel (AID 1118); details: BSA-A647 binding, fluorescence 635 nm, higher = more signal;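 further: score merges 667 nm emission intensity and signal-to-noise per printed compound spot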
# [2] = probe aXIP binding to arrayed compounds – biochemical, NeuroSMM set, 635/667 nm fluorescence, primary screen (AID 1119); details: small-molecule microarray, higher = more signal, called active from +8 up or from −8 down;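 further: probe is the protein aXip251-270 applied at 1 µg/mL to compound-printed slides; binding of probe to printed compounds measured as 667 nm fluorescence plus signal to noise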
# [3] = probe aNOTCH3 binding on compound microarray – biochemical, small-molecule microarray, 635/667 nm fluorescence, primary screen (AID 1120); details: higher = more signal;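 further: probe is a biotin-tagged antibody raised against NOTCH3 rather than NOTCH3 protein; score merges spot fluorescence near 667 nm with spot signal to noise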
# [4] = probe aNOTCH2 binding on compound microarray – biochemical, small-molecule microarray, 635/667 nm fluorescence, primary screen (AID 1121); details: higher = more signal;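 further: score merges feature fluorescence read at 667 nm with its signal to noise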
# [5] = biological target: Carbonic anhydrase 2 (Homo sapiens) (UniProt P00918); assay: compounds binding carbonic anhydrase 2 – biochemical, small-molecule microarray, Alexa647-labelled CAII, profiling panel (AID 1122); details: CAII-A647 binding fluorescence, higher = more signal
# [6] = COS7 lysate on small-molecule microarray, probe aHis, 635 nm (AID 1123); details: COS7 cell lysate, fluorescence, higher = more signal;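 further: z-score combines 667nm fluorescence intensity with signal-to-noise per printed compound spot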
# [7] = probe aLAP1 signal on lysate-treated microarray – cell lysate, small-molecule microarray, COS7 lysate, primary screen (AID 1124); details: probe aLAP1, fluorescence, higher = more signal;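 further: lysate comes from COS7 cells expressing LAP1 and is applied at 0.3 µg/mL; score merges spot fluorescence near 667 nm with signal-to-noise over triplicate slides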
# [8] = tested on: Sam68 (KHDRBS1); assay: compounds binding KHDRBS1 protein – biochemical, small-molecule microarray, 635 nm fluorescence, primary screen (AID 1125); details: higher = more signal;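 further: score merges 667 nm channel intensity with signal to noise over triplicate slides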
# [9] = tested on: Chordin-like protein 2 (CHRDL2); assay: compounds binding chordin-like 2 – biochemical, small-molecule microarray, 635 nm fluorescence, primary screen (AID 1126); details: fluorescence 635 nm, higher = more signal;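 further: printed compound slides probed with Chrdl2 protein at 4 µg/mL for 1 h at 4 C; score merges 667 nm emission intensity with signal to noise over three replicate slides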
# [10] = biological target: Concanavalin-A (Canavalia ensiformis) (UniProt P02866); assay: compounds binding concanavalin A lectin – biochemical, small-molecule microarray, Alexa647 label, 635 nm, artefact control for SMM control protein annotation, primary screen (AID 1127); details: ConA-A647 binding fluorescence, higher = more signal;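 further: z combines 667 nm emission intensity with signal-to-noise across three replicate slides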
# [11] = compounds binding Alexa647 anti-His antibody – biochemical, small-molecule microarray, 635 nm fluorescence, artefact control for SMM control protein annotation, primary screen (AID 1128); details: higher = more signal;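 further: score merges feature fluorescence with signal-to-noise for each printed compound spot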
# [12] = tested on: Human papillomavirus type 1a E7 protein (residues 1-88); assay: HPV1a E7 small-molecule binders, primary screen, biochemical, small-molecule microarray, residues 1-88, 635 nm (AID 1129); details: small-molecule microarray binding, fluorescence 635 nm; higher = more signal
# [13] = biological target: Focal adhesion kinase 1 (Homo sapiens) (UniProt Q05397); assay: PTK2 protein binding on printed compound slides – biochemical, small-molecule microarray, 635/667 nm fluorescence, BSA, DTT, primary screen (AID 1130); details: 635 nm fluorescence, higher = more signal;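 further: composite of spot emission at 667 nm and signal to noise over triplicate slides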
# [14] = tested on: Fibrinogen (Alexa647-labelled); assay: Alexa647-fibrinogen binding to printed small molecules – biochemical, small-molecule microarray, 635/667 nm fluorescence, artefact control for SMM control-protein annotation, profiling panel (AID 1131); details: fibrinogen-A647 binding fluorescence, higher = more signal;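 further: z-score merges 667 nm fluorescence with per-spot signal-to-noise over triplicate slides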
# [15] = biological target: Follistatin (Homo sapiens) (UniProt P19883); assay: FST protein binding to printed compounds – biochemical, small-molecule microarray, 635/667 nm fluorescence, primary screen (AID 1132); details: 635 nm fluorescence, higher = more signal
# [16] = biological target: Fibroblast growth factor 2 (Homo sapiens) (UniProt P09038); assay: basic fibroblast growth factor binding to printed compounds – biochemical, small-molecule microarray, 635/667 nm fluorescence, primary screen (AID 1133); details: FGF2, fluorescence 635/667, higher = more signal
# [17] = JC-1 mitochondrial potential readout, lung cancer cells – cell-based, A549, JC-1 fluorescence, basal, 24 h, 100 nL, profiling panel (AID 1138); details: higher = more signal;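 further: A549 lung adenocarcinoma cells under basal conditions with no added stimulus; test concentration not given here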
# [18] = tested on: Lefty1; assay: Lefty1 protein binding to printed compounds – biochemical, small-molecule microarray, 635/667 nm fluorescence, primary screen (AID 1139); details: fluorescence 635/667, higher = more signal
# [19] = tested on: wheat germ agglutinin (Triticum aestivum), Alexa647-labelled; assay: Alexa647-WGA lectin binding to printed small molecules – biochemical, small-molecule microarray, 635/667 nm fluorescence, artefact control for SMM control-protein annotation, profiling panel (AID 1140); details: WGA-A647 binding, 635 nm fluorescence, higher = more signal;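 further: score merges 667 nm feature emission with signal to noise over triplicate slides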
# [20] = biological target: Luciferin 4-monooxygenase (Photinus pyralis) (UniProt P08659); assay: inhibition of purified Photinus pyralis luciferase – biochemical, luminescence, purified enzyme, 2006 set, primary screen (AID 1141); details: purified firefly luciferase, SteadyGlo luminescence, 30 min; higher = more signal, called active from +8 up or from −8 down;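 further: cell-free assay with purified firefly luciferase at 100 ng per well in PBS; test concentration not given here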
# Sequence of Luciferin 4-monooxygenase (Photinus pyralis) (P08659 whole entry, looked up): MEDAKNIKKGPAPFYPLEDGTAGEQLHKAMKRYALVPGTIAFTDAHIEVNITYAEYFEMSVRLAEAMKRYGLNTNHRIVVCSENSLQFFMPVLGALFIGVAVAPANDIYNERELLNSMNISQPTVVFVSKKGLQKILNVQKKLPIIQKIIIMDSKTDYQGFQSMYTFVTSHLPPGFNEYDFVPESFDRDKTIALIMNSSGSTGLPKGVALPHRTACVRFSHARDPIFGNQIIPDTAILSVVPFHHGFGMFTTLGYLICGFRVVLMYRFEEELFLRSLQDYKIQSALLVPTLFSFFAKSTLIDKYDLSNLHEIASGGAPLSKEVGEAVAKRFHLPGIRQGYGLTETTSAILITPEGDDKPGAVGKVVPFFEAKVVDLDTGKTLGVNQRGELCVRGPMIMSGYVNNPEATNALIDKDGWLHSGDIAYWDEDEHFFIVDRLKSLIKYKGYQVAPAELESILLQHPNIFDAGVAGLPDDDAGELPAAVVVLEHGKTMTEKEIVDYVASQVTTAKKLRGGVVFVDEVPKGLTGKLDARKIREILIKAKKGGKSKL
# Sequence of Follistatin (Homo sapiens) (P19883 whole entry, looked up): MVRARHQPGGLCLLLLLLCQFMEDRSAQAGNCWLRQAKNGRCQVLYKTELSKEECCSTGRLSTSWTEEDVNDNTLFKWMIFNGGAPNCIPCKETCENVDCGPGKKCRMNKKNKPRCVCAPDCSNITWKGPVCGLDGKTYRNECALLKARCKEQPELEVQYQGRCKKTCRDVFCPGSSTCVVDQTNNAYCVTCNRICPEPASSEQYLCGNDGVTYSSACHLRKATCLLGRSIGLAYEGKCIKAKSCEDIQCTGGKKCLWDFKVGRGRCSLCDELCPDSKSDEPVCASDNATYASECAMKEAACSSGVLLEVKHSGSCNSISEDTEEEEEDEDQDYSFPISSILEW
# Sequence of Fibroblast growth factor 2 (Homo sapiens) (P09038 whole entry, looked up): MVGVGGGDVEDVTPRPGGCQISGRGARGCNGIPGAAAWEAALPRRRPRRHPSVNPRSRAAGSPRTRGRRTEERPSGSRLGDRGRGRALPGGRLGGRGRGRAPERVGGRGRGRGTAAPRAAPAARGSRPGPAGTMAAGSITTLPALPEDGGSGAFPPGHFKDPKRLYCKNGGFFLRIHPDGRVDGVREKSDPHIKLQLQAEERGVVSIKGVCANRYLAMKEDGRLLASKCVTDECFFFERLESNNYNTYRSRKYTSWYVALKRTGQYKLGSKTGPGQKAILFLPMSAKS
# Sequence of Focal adhesion kinase 1 (Homo sapiens) (Q05397 whole entry, looked up): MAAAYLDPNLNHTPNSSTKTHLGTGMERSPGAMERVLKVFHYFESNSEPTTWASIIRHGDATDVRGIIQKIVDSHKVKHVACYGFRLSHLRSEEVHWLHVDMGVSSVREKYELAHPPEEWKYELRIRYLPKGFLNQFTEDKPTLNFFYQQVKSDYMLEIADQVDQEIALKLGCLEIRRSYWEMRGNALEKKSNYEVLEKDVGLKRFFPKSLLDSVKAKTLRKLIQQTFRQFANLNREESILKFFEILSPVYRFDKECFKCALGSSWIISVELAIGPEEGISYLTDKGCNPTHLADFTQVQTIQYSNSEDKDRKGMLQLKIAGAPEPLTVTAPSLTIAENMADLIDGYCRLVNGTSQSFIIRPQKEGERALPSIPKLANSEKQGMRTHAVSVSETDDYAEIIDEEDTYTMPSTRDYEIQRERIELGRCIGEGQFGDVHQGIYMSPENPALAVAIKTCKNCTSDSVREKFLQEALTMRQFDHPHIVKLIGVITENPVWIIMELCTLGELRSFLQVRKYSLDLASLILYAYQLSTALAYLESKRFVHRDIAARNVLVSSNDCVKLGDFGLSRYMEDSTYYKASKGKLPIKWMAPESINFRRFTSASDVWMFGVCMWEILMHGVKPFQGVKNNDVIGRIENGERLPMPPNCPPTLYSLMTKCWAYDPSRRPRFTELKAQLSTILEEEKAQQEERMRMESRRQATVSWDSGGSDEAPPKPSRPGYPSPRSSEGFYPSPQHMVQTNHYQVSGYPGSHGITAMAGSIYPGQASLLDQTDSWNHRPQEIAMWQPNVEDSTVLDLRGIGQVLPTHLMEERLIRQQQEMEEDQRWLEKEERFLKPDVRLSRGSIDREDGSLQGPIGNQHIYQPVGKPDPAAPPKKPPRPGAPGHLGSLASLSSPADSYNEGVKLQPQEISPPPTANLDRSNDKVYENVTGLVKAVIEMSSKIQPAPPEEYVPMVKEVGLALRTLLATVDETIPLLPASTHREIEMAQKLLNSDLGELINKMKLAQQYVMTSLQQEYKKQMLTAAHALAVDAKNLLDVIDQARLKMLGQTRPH
# Sequence of Concanavalin-A (Canavalia ensiformis) (P02866 whole entry, looked up): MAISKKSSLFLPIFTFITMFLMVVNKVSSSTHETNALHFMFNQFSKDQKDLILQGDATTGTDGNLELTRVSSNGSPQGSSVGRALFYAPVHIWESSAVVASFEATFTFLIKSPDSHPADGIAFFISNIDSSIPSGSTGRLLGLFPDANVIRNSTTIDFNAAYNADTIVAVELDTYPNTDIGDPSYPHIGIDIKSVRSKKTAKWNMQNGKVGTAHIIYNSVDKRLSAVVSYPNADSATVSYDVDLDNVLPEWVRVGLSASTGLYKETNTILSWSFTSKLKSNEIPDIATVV
# Sequence of Albumin (Bos taurus) (P02769 whole entry, looked up): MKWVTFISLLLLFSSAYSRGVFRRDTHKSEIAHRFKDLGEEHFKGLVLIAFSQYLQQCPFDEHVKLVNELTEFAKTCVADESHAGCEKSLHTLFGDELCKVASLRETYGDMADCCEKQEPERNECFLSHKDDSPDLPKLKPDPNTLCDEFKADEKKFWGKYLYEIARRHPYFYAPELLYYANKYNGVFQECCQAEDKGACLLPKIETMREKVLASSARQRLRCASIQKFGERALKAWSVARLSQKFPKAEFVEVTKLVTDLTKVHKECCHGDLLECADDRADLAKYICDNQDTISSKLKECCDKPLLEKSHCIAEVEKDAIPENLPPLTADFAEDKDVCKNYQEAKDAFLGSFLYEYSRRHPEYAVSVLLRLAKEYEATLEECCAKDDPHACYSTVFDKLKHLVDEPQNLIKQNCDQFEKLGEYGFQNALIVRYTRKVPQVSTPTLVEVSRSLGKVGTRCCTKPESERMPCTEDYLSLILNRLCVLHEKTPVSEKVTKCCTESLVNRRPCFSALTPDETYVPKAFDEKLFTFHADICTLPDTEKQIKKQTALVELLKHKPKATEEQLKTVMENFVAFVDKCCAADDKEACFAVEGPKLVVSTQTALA
SMILES,composite z-score [1],composite Z-score [2],composite z-score [3],composite z-score [4],composite z-score [5],composite z-score [6],composite z-score [7],composite z-score [8],composite z-score [9],composite z-score [10],composite z-score [11],composite z-score [12],composite z-score [13],composite z-score [14],composite z-score [15],composite z-score [16],z-score [17],composite z-score [18],composite z-score [19],z-score [20]
COc1ccc(NC(=O)O[C@H]2[C@H](OC(=O)Nc3ccc4c(c3)OCO4)[C@@H](OC(=O)Nc3ccc4c(c3)OCO4)[C@@H](OC)O[C@@H]2CO)cc1,0.837,0.622 (inactive),0.121,-0.0116,0.442,2.71,0.714,1.29,0.143,1.11,1.34,1.25,0.316,0.922,1.16,0.802,-0.669,0.598,0.943,-4.27 (inactive)
[N-]=[N+]=NCc1ccccc1C[C@@]1(C(N)=O)N=C(c2ccc(OCCCO)cc2)O[C@@H]1c1ccccc1CN=[N+]=[N-],0.757,1.22 (inactive),0.105,-0.0386,0.549,1.5,0.383,1.29,-0.464,0.792,1.13,1.22,0.0375,0.761,0.591,0.653,1.45,-0.242,0.756,-1.11 (inactive)
COCCCNC(=O)[C@@]1(Sc2ccc(C)cc2)CC(=O)N(C2Cc3ccccc3C2)[C@@H]1c1ccc(CO)cc1I,-1.09,-0.298 (inactive),-0.146,-0.102,0.871,-0.152,0.297,-0.52,-0.555,-1.61,-0.961,-1.01,-1.01,-1.07,-1.01,-1.19,0.314,-1.68,-0.0708,0.553 (inactive)
C=C(C(=O)CC[C@H](OC(=O)c1cccnc1)c1cccc(OCCO)c1)C(C)C,-0.849,0.587 (inactive),-0.0971,-0.161,0.0143,0.0609,-0.0536,0.481,-0.507,-0.0842,0.0024,-0.498,-0.136,-0.744,-1.01,-0.464,0.838,0.0695,-0.168,-0.894 (inactive)
COCCOC(=O)N1C(=O)[C@@]2(c3cc(C#CCNC(N)=O)ccc31)[C@H](C(=O)N1CCCCCCC1)[C@H]1C(=O)O[C@H](c3ccccc3)[C@H](c3ccccc3)N1[C@@H]2c1ccc(O)cc1,0.0763,0.559 (inactive),0.239,-0.0714,0.354,0.654,0.285,1.11,0.626,1.03,-0.269,1,0.478,0.391,1.4,1.24,-0.606,0.742,0.128,-0.352 (inactive)
O=C(O)[C@H](Cc1ccccc1)n1cc(-c2ccccn2)nn1,0.672,-0.341 (inactive),-0.0311,-0.1,0.285,0.383,0.132,0.614,0.129,0.862,0.908,0.585,0.19,0.919,0.676,0.0069,-0.47,0.5,0.425,1.01 (inactive)
COc1ccc([Si](C)(C)[C@@H]2[C@@H](CCn3cc([C@H](O)c4ccccc4)nn3)O[C@]3(C(=O)N(Cc4ccc(N5CCOC5=O)cc4)c4ccccc43)[C@H]2C)cc1,0.579,0.0409 (inactive),0.165,-0.0502,0.0584,0.617,0.664,1.09,1.03,0.853,0.551,1.06,-0.0646,0.851,1.07,1.04,0.708,1.14,0.616,0.82 (inactive)
CC[C@@H]1[C@H]2C3C(=O)N(CC)C(=O)C3CC(=O)[C@H]2[C@H](c2ccc(C)cc2)N1S(=O)(=O)c1ccc(C)cc1 (stereo not given in full),0.779,-0.337 (inactive),0.0271,-0.0468,0.512,1.21,-0.357,1.33,-0.49,0.914,0.733,1.1,0.213,0.142,0.532,0.087,1.18,0.201,0.676,0.497 (inactive)
CC(C)C(CO)N1C(=O)[C@]2(C)C3C(=O)OCCC/C=C\[C@H]3OC23C=CCN(c2ccc(Cl)cc2)C(=O)[C@@H]13 (stereo not given in full),-0.187,-0.132 (inactive),-0.157,-0.164,0.853,3.39,0.32,0.36,-0.883,-0.522,-0.0262,-0.456,0.118,-0.809,-0.223,-0.815,0.612,0.211,-0.367,-0.657 (inactive)
C[C@@H](OCc1ccccc1)C1NC(=O)[C@@]23C(=O)N[C@@H](Cc4ccccc4)C2[C@H](C)[C@@]2(C)O[C@H]2C3/C=C/C/C=C\CNC(=O)CNC1=O (stereo not given in full),0.651,0.536 (inactive),-0.0647,-0.133,0.721,-0.282,0.234,-1.28,0.0667,-2.32,0.413,-0.668,0.193,-2.57,-0.237,-0.113,-0.777,-0.339,-1.08,0.196 (inactive)
O=C1O[C@@H](c2ccccc2)[C@@H](c2ccccc2)N2[C@@H](c3ccc(O)cc3)[C@]3(C(=O)Nc4ccc(C#CC5=CCCCC5)cc43)[C@@H](C(=O)N3CCN(c4ncccn4)CC3)[C@H]12,0.475,0.131 (inactive),-0.0328,-0.111,0.573,1.72,0.299,1.29,0.363,1.11,0.567,1.19,1.24,0.811,1.22,1.1,-0.367,0.68,0.262,0.745 (inactive)
